Source: PubChem BioAssay
TDP1 cell CPT = growth inhibition of DT40 Tdp1-/-;hTDP1 cells with camptothecin (screen for TDP1 inhibitors); Potency, µM (highest dose often 46.2 µM), without a hit: at the top dose activity change, negative = growth inhibition, most hits filed as inhibitors; chicken DT40 Tdp1-/-;hTDP1 cells + 20 nM CPT, ATP luminescence, 48 h; 12% of 420,000 active; also: potency is read from the fitted curve at half-maximal effect; nearly all actives have a fitted effect of over 55% in size
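Cell growth measured by CellTiter-Glo luminescence after a minimum 48 h, 37 C compound exposure with 20 nM CPT in Tdp1-knockout DT40 cells stably expressing hTDP1, seeded 400/well; qHTS titration format.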
TDP1 block = blocks human tyrosyl-DNA phosphodiesterase 1; Potency, µM (series often up to 130 µM), for inactives: at the highest dose activity change, negative = inhibition, actives largely listed as inhibitors; 0.28% of 350,000 active; Q9NUW8; recombinant TDP1, AlphaScreen DNA substrate cleavage; also: potency is read from the fitted curve at half-maximal effect; nearly all actives have a fitted effect of over 40% in size
Target sequence (Q9NUW8 whole entry, looked up): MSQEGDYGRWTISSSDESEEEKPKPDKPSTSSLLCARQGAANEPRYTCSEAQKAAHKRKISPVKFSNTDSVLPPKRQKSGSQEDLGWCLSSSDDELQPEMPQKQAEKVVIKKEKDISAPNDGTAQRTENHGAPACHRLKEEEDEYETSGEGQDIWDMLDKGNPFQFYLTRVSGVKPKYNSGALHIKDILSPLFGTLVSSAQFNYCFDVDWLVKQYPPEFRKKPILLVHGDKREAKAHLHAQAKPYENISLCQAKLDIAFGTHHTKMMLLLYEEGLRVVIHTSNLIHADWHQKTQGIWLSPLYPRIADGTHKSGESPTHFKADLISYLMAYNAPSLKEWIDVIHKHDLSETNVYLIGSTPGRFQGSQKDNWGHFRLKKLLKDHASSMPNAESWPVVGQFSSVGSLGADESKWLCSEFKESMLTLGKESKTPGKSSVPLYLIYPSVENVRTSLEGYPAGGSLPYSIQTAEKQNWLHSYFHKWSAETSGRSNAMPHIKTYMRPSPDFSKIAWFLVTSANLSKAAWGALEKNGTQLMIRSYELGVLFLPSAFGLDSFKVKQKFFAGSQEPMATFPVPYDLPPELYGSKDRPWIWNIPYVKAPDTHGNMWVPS
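Here, a 5' biotin and 3' phosphotyrosine-FITC DNA oligonucleotide reports Tdp1 activity: intact substrate bridges AlphaScreen beads, while cleavage leaves a 3' phosphate and drops signal. All incubations at room temperature.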
ELG1 DNA repair = blocks ELG1-dependent DNA repair in HEK293T cells | HEK293T ELG1-luciferase reporter, luminescence, 16 h; DNA damage induced by 5-fluorouridine | Potency, µM (highest dose often 46.1 µM), for inactives: at the highest dose activity change, negative = inhibition, most hits filed as inhibitors | 2.3% of 330,000 active | AID 504467; also: potency is read from the fitted curve at half-maximal effect; nearly all actives have a fitted effect of over 55% in size
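Quantitative HTS, concentration-response format. 2,000 cells/well co-treated with 5-fluorouridine and compound, 16 hr in 5% CO2 at 37 °C; ONE-Glo luminescence read after 30 min.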
DT40 TDP1 no CPT = qHTS for Inhibitors of human tyrosyl-DNA phosphodiesterase 1 (TDP1): qHTS in cells in absence of CPT; DT40 Tdp1-/- hTDP1 cells, no CPT, ATP luminescence, 48 h; Potency, µM (series often up to 46.2 µM), without a hit: at the top dose activity change, negative = growth inhibition, hits mostly inhibitors; 15% of 420,000 active; AID 686978, 2013; also: potency is read from the fitted curve at half-maximal effect; nearly all actives have a fitted effect of over 55% in size
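Luminescent ATP content (CellTiter-Glo) served as the growth readout. Knockout chicken DT40 cells expressing human TDP1 were exposed to compounds without camptothecin for a minimum 48 hr at 37 °C.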
Giardia kill = kills Giardia lamblia. Giardia lamblia trophozoite viability. activity change, % at 7.66 µM, hits read low. 0.15% of 340,000 active. AID 540267; in the data active = activity change below about -80%; inconclusive = between about -30% and that limit;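 also: parasites exposed to compound for two days anaerobically before the ATP read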
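Giardia trophozoites, 100 cells per well, were exposed to compounds for 48 hrs at 37 deg C under anaerobic conditions; viability was then read as ATP content by bioluminescence after 15-30 min at room temperature.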
IL-1B inflam inh = inflammasome signaling inhibition, IL-1 beta readout | THP-1 LPS/ATP IL-1B secretion, AlphaLISA, 16 h; stronger effect = lower value | activity change, % at 57.5 µM | 4.7% of 360,000 active | AID 743279; in the data active = activity change below about -50%; inconclusive = mostly about -30% to -49%
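THP-1 cells pretreated 1 hr with compounds (up to 57.5 uM final), then stimulated with LPS (250 ng/mL final) plus ATP (1.25 mM final); secreted IL-1B measured by AlphaLISA after 16 hr, decreased signal indicating inhibition.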
An asterisk follows results filed as active; ? = inconclusive; . = no result shown; [ ] = remark or other dose. In the library only some 19% were active in any assay of this set; here they are far more common. Unless noted, calls follow the shape of the dose curve; as a rule, active = well fitted curve in the direction sought with a large enough effect; inconclusive = small, poorly fitted or top-dose-only effect, or another doubt; inactive = no such curve, though single readings can be large; an effect the other way counts as inactive or inconclusive. % is scaled to controls: 0 for no effect and ±100 for the full control effect.

SMILES	TDP1 cell CPT	TDP1 block	ELG1 DNA repair	DT40 TDP1 no CPT	Giardia kill	IL-1B inflam inh
COCc1c(C(=O)OCC(=O)c2c(N)n(CC(C)C)c(=O)n(C)c2=O)oc2ccccc12	18µM*	6%	?	21µM*	-14	3
CS(=O)(=O)c1ccc(C(=O)N2CCN(S(=O)(=O)c3ccc(C4CCCCC4)cc3)CC2)cc1	?	.	.	-24%	-6	18
Cc1cc(N2CCN(C(=O)c3ccco3)CC2)n2ncc(-c3ccccc3)c2n1	23µM*	-7%	?	16µM*	20	-10
CCCCNC(=S)Nc1ccc(SC(F)F)cc1	-12%	5%	-1%	?	-4	-105*
CCCc1nc(-c2cc3ccc(C)cc3[nH]c2=O)no1	-27%	-2%	?	-6%	-3	-4
Cc1ccc(NC(=O)COC(=O)COc2cccc3c2OC(C)(C)C3)c(C)c1	0%	.	-3%	-15%	12	10
O=C(CCN1CCOCC1)c1ccc(Cl)cc1	2.9µM*	-5%	11%	2.6µM*	-1	-24
CCC(C)NC(=O)/C=C1\Sc2ccccc2NC1=O (configuration not stated)	-12%	-1%	17%	?	-20	-61*
COC(=O)c1[nH]c(=O)c2ccccc2c1OCc1ccccc1	-15%	7%	-2%	-17%	7	16
Cc1cc2nc3c(=O)n(C)c(=O)n(C)c3nc2cc1N=CN(C)C	-4%	-1%	.	-4%	.	.
N#CCSc1ccc(-c2nc3ccccc3[nH]2)cn1	?	2%	?	23µM*	-6	?
Cc1ccc(SC[C@H](C)CN2CCC(NC(=O)OCc3ccccc3)CCC2=O)cc1 (some centres not stated)	?	.	.	?	.	-2
CCN1CCSc2ccc(C(=O)NCc3cccc(F)c3)cc21	?	6%	-1%	18µM*	19	-4
CC(C)c1ccc(NC(=O)COc2ccc(C3SCCS3)cc2)cc1	?	0%	-2%	23µM*	2	13
O=C(Nc1cccnc1)C1CCC(CNS(=O)(=O)c2cccc3nsnc23)CC1 (configuration not stated)	-28%	.	-14%	?	-3	-10
COc1ccc(NC(=O)c2ccc3c(c2)N(C)CCS3)cc1	?	.	?	?	5	-9
O=C(CCN1CCCCCC1)Nc1ccc2c(c1)OCCO2	5%	-2%	7%	-9%	9	-27
COc1cc(/C=C(\C#N)C(=O)NCC2CCCO2)ccc1O (configuration not stated)	-9%	0%[12.3 µM]	16%	-7%	-8	16
CCO[C@@H]1OC(C(=O)NCc2ccccc2)=C[C@H](c2ccc(Br)cc2)[C@H]1CCCO	23µM*	6%	?	?	6	0
Cc1c(CCO)sc[n+]1CC(=O)c1ccc(F)cc1	-13%	.	.	-5%	.	.
COc1cccc2[nH]c3c(N4CCCC(C)C4)ncnc3c12 (configuration not stated)	?	0%	10%	23µM*	9	-14
C=CCNC(=O)c1onc(CCl)c1C(=O)OC	23µM*	3%	3%	?	-11	110
COc1cc(C(=O)NCC(c2cccs2)N2CCOCC2)cc(OC)c1OC (configuration not stated)	-10%	-4%	?	-26%	7	9
COc1cccc(Nc2ncccc2C(=O)Nc2ccccc2)c1	-27%	4%	?	3%	-1	?
CCOC(=O)c1[nH]c(C)c(C(=O)OCc2ccccc2F)c1C	6.5µM*	9%	?	9.2µM*	18	19
SMILES	TDP1 cell CPT	TDP1 block	ELG1 DNA repair	DT40 TDP1 no CPT	Giardia kill	IL-1B inflam inh
O=C(Nc1cc([N+](=O)[O-])ccc1N1CCCC1)c1ccccc1	5%	-3%	4%	1%	5	-9
CC1CCN(C(=O)CSc2nc(-c3ccccc3)no2)CC1	-16%	-3%	.	-25%	.	.
CCN(CC)S(=O)(=O)c1cc(-c2nnc(Nc3ccc(OC)c(C(N)=O)c3)c3ccccc23)ccc1C	18µM*	0%[12.3 µM]	.	?	.	.
CC12C(=O)N(Cc3ccco3)C(=O)C1C1c3ccccc3C2c2ccccc21 (configuration not stated)	?	-2%	-16%	23µM*	8	-5
COCC(C)n1c(C)cc(C(=O)CSc2nnc(-c3ccco3)o2)c1C (configuration not stated)	?	4%	0%	?	-12	-17
O=C(Nc1cccc(Cl)c1N1CCCC1)c1cccc(-c2cc3ccccc3oc2=O)c1	18µM*	4%	14%	?	3	34
O=C(NCc1ccc(Cl)cc1)c1ccc(-c2ccccc2C(F)(F)F)o1	21µM*	-3%	4%	23µM*	14	-15
CCOC(=O)c1ccc(-n2c(CCC(=O)O)ccc2-c2cccs2)cc1	-19%	5%	11%	?	-2	-70*
Cc1cc(-n2c(C)nc3ccccc3c2=O)ccc1NC(=O)c1cccc([N+](=O)[O-])c1C	13µM*	8%	.	6.5µM*	.	.
Cn1cccc1C(=O)N1CCC2(CCCN(Cc3ccccc3)C2)CC1	-2%	.	.	-23%	.	.
O=C(CSc1nnc(NC(=O)c2ccco2)s1)NCc1ccc2c(c1)OCO2	-25%	-3%	5%	18µM*	5	-5
COc1cccc(N(CC(=O)Nc2ccc3c(c2)OCO3)S(=O)(=O)c2ccccc2)c1	?	8%	-22%	?	-11	?
CCc1nnc(NC(=O)c2ccc3nc(CC)c(CC)nc3c2)s1	2%	3%	26%	-26%	-23	0
CCN1CCN(c2cc(C)c3cc(NC(=O)c4ccc(C)c(C)c4)ccc3n2)CC1	?	.	6%	18µM*	-22	-7
C=C1CCN(C(C(=O)O)C(C)C)S(=O)(=O)c2ccccc21 (configuration not stated)	.	2%	.	.	11	.
CC(=O)Nc1cc(-c2cccc(C(=O)NCCN(C)C)c2)cn2c(-c3ccc(C(C)=O)cc3)cnc12	?	.	.	21µM*	.	62
C=CCN([C@@H](CC(C)C)C(=O)OC)S(=O)(=O)N(CC=C)[C@@H](CC(C)C)C(=O)OC	?	-8%	18%	18µM*	-10	36
COCCNC(=O)CCn1c(=O)c2cc(OC)c(OC)cc2n(CC(=O)Nc2ccc(Cl)cc2F)c1=O	7%	9%	.	-15%	.	.
CC(C)(C)CC(C)(C)N=C1NS(=O)(=O)c2cc([N+](=O)[O-])ccc21	?	8%	?	15µM*	-12	-14
O=C(COC(=O)c1ccc(S(=O)(=O)N2CCCC2)cc1)Nc1ccc(N2CCOCC2)cc1	18µM*	6%	8%	?	10	31
COC(=O)/C=C1\OC(C2CC2)c2ccccc21 (configuration not stated)	8.2µM*	.	.	16µM*	.	17
CC(=O)NS(=O)(=O)c1ccc(NC(=S)NC(=O)C2CCC2)cc1	-15%	1%	2%	30%	37	-3
Cc1ccc(S(=O)(=O)CCC(=O)Nc2ccccc2Br)cc1	-3%	.	-4%	24%	0	-6
